# From PubChem BioAssay
# For part of these data: Results with a measured potency or affinity are listed apart. The source made the active and inactive calls.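 How the source made its calls, unless noted: active means earlier screen potentiator hit that boosts the TRPC4 ion channel at some dose, with a dose response; inactive means no potentiation, no dose response, or not a prior hit.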
# Legend:
# [1] = test system: TRPC4 beta (transient receptor potential cation channel C4), mouse; assay: activators of mouse TRPC4 channel, confirmation, cell-based, Fluo4 calcium, HEK293 TRPC4beta/mu-opioid, duplicates, 10 µM (AID 2426;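 active means fluorescence ratio normalized to control raised more than 50% in primary screen plus both repeat runs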); details: Fluo4 calcium fluorescence, at 10 µM; stronger effect = higher value
# [2] = test system: transient receptor potential cation channel C4 beta (TRPC4), mouse; assay: activators of mouse TRPC4 channel, confirmation, cell-based, second round, Fluo4, HEK293 TRPC4beta/mu-opioid, 1 µM (AID 2461;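 active means primary screen active and over 50% activation in each of two duplicate runs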); details: Fluo4 calcium fluorescence, at 1 µM; stronger effect = higher value
# [3] = test system: TRPC4 (transient receptor potential cation channel C4 beta), mouse; assay: positive allosteric modulators of mouse TRPC4, confirmation, cell-based, second round, Fluo-4, HEK293 TRPC4beta/mu-opioid, 1 µM (AID 2554;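 active means primary screen hit whose fluorescence ratio, in both repeats, exceeds the weak agonist control mean by 3 SD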); details: DAMGO EC20, Fluo-4 calcium flux, at 1 µM; stronger effect = higher value
# [4] = test system: TRPC4 beta (transient receptor potential cation channel C4), mouse; assay: positive allosteric modulators of mouse TRPC4, confirmation, cell-based, Fluo-4, HEK293 TRPC4beta/mu-opioid (AID 2555;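 active means primary screen hit whose calcium fluorescence ratio, in both repeats, exceeds the weak agonist control mean by 3 SD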); details: DAMGO EC20, Fluo-4 calcium flux, at 10 µM; stronger effect = higher value
# [5] = molecular target: Short transient receptor potential channel 4 (Mus musculus) (UniProt Q9QUQ5); assay: inhibitors of mouse TRPC4 channel, confirmation, cell-based, Fluo4, HEK293 TRPC4beta/mu-opioid (AID 2636;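 active means calcium signal cut by more than 3 SD below the full-agonist control yet still positive, in both repeats and the earlier primary screen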); details: DAMGO, Fluo4 calcium flux, at 10 µM; stronger effect = higher value
# [6] = molecular target: Short transient receptor potential channel 4 (Mus musculus) (UniProt Q9QUQ5); assay: inhibitors of mouse TRPC4 channel, confirmation, cell-based, second round, Fluo4, HEK293 TRPC4beta/mu-opioid, 1 µM (AID 2637;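 active means calcium signal ratio cut to more than 3 SD under the fully stimulated control mean yet still positive, in both repeats and the primary screen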); details: Fluo4 calcium flux, DAMGO, at 1 µM; stronger effect = higher value
# [7] = molecular target: Short transient receptor potential channel 4 (Mus musculus) (UniProt Q9QUQ5); assay: mouse TRPC4 channel activators, dose response, cell-based, HEK293 TRPC4/mu-opioid, Fluo-4 calcium (AID 434937;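 active means primary screen activator hit with a dose response curve and TRPC4 channel activation at any tested dose; inactive means no activation, no dose response, or not a primary hit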)
# [8] = molecular target: Short transient receptor potential channel 4 (Mus musculus) (UniProt Q9QUQ5); assay: TRPC4 positive allosteric modulators, dose response, cell-based, HEK293 TRPC4/mu-opioid, Fluo-4 calcium, EC20 DAMGO (AID 434941);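 further: calcium entry triggered by an EC20 dose of DAMGO at the co-expressed mu-opioid receptor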
# [9] = molecular target: Short transient receptor potential channel 4 (Mus musculus) (UniProt Q9QUQ5); assay: mouse TRPC4 channel inhibitors, dose response, cell-based, HEK293 TRPC4/mu-opioid, Fluo-4 calcium (AID 434942;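 active means primary screen inhibitor hit that blocks the TRPC4 channel at some tested dose, yielding a dose curve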)
# [10] = molecular target: Short transient receptor potential channel 6 (Mus musculus) (UniProt Q61143); assay: inhibition of mouse TRPC6 channel, confirmation, selectivity assay for TRPC4 inhibitor project, cell-based, HEK293, membrane potential dye, duplicate (AID 434948;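 active means active in primary screen and both duplicates, each dropping signal beyond three positive-control SD with fluorescence still positive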); details: HEK293 TRPC6, membrane potential dye fluorescence, at 10 µM, stimulated with maximal-effect acetylcholine; stronger effect = higher value
# [11] = molecular target: Short transient receptor potential channel 6 (Mus musculus) (UniProt Q61143); assay: activation of mouse TRPC6 channel, confirmation, selectivity assay for TRPC4 activator project, cell-based, HEK293, membrane potential dye, duplicate (AID 434950;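 active means membrane potential signal rise above negative control mean plus 3 SD in both duplicates, also active in the earlier TRPC4 screen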); details: HEK293 TRPC6, membrane potential fluorescence, at 10 µM; stronger effect = higher value
# [12] = molecular target: Short transient receptor potential channel 6 (Mus musculus) (UniProt Q61143); assay: TRPC6 potentiation by TRPC4 potentiator hits, confirmation, selectivity assay for TRPC4 potentiator project, HEK293 cells, membrane potential dye, duplicate (AID 434952;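 active means compound raising the membrane signal above positive-control mean plus 3 SD in both repeats, and a primary screen hit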); details: HEK293 TRPC6, membrane potential dye fluorescence, at 10 µM, maximal acetylcholine added after compound; stronger effect = higher value
# [13] = molecular target: Short transient receptor potential channel 4 (Mus musculus) (UniProt Q9QUQ5); assay: calcium flux activators in TRPC4/5HT1a cells, counter-screen for TRPC4 activator project, cell-based, second counter screen, HEK293 TRPC4/5HT1a, Fluo-4 (AID 434977;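 active means calcium signal rise above buffer-control mean plus 5 SD in both duplicates, and also a hit in the primary screen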); details: Fluo-4 calcium flux, at 10 µM; stronger effect = higher value
# [14] = calcium flux inhibitors in TRPC4/5HT1a cells, confirmation, counter-screen for TRPC4 inhibitor project, cell-based, second counter screen, HEK293 TRPC4/5HT1a, Fluo-4 (AID 434978;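 active means primary screen active whose calcium signal fell more than 3 SD beyond the full-serotonin control mean in both duplicate plates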;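 further: serotonin given first at submaximal then at maximal dose after compound preincubation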); details: Fluo-4 calcium flux, at 10 µM, serotonin added to trigger calcium flux; stronger effect = higher value
# [15] = test system: TRPC4 (mouse), co-expressed with 5HT1a in HEK293; assay: calcium flux potentiators in TRPC4/5HT1a cells, confirmation, counter-screen for TRPC4 potentiator project, cell-based, second counter screen, HEK293 TRPC4/5HT1a, Fluo-4 (AID 434979;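 active means signal rise over 3 SD above mean of control wells given weak agonist, in both repeats and first screen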); details: Fluo-4 calcium flux, at 10 µM, serotonin added at its EC20 dose; stronger effect = higher value
# [16] = calcium flux activation in mu-opioid HEK293 cells, confirmation, counter-screen for TRPC4 activator project, cell-based, HEK293 mu-opioid receptor line (AID 449723;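 active means hit in primary screen, with calcium signal over 5 SD above buffer well mean in both duplicates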;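 further: counter screen cells carry the mu-opioid receptor alone and lack TRPC4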); details: Fluo-4 calcium fluorescence, at 10 µM; stronger effect = higher value
# [17] = calcium flux enhancement in mu-opioid HEK293 cells, confirmation, counter-screen for TRPC4 allosteric potentiator project, cell-based, HEK293 mu-opioid receptor line (AID 449724;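 active means calcium signal rise more than 3 SD above the low-dose agonist control mean, in both duplicate plates and the primary screen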); details: Fluo-4 calcium flux, at 10 µM, compound added before EC20 DAMGO stimulus; stronger effect = higher value
# Chain of Short transient receptor potential channel 4 (Mus musculus) (Q9QUQ5 whole entry, looked up): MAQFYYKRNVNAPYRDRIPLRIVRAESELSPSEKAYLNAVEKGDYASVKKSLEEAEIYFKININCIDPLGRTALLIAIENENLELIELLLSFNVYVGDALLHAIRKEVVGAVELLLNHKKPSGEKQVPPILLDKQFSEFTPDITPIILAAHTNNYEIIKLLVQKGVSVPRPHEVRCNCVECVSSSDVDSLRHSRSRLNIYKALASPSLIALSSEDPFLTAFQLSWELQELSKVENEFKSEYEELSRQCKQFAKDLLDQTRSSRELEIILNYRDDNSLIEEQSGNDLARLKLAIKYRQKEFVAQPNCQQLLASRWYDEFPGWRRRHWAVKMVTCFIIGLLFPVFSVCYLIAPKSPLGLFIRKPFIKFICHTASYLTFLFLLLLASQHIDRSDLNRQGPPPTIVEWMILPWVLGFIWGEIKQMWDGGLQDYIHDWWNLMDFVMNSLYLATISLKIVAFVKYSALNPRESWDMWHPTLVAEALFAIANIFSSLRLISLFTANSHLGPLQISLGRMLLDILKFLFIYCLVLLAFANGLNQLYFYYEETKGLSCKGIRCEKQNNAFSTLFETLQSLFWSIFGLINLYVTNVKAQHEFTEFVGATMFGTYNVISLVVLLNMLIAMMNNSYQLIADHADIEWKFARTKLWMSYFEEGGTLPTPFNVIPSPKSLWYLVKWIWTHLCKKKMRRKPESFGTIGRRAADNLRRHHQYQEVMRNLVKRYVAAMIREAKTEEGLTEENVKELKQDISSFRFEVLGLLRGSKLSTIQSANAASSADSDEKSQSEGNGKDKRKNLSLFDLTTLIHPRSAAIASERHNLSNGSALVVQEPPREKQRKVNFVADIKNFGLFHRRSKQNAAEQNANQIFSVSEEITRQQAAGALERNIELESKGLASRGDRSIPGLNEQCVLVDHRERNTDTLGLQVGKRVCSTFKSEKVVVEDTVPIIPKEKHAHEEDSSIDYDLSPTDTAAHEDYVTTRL
# Chain of Short transient receptor potential channel 6 (Mus musculus) (Q61143 whole entry, looked up): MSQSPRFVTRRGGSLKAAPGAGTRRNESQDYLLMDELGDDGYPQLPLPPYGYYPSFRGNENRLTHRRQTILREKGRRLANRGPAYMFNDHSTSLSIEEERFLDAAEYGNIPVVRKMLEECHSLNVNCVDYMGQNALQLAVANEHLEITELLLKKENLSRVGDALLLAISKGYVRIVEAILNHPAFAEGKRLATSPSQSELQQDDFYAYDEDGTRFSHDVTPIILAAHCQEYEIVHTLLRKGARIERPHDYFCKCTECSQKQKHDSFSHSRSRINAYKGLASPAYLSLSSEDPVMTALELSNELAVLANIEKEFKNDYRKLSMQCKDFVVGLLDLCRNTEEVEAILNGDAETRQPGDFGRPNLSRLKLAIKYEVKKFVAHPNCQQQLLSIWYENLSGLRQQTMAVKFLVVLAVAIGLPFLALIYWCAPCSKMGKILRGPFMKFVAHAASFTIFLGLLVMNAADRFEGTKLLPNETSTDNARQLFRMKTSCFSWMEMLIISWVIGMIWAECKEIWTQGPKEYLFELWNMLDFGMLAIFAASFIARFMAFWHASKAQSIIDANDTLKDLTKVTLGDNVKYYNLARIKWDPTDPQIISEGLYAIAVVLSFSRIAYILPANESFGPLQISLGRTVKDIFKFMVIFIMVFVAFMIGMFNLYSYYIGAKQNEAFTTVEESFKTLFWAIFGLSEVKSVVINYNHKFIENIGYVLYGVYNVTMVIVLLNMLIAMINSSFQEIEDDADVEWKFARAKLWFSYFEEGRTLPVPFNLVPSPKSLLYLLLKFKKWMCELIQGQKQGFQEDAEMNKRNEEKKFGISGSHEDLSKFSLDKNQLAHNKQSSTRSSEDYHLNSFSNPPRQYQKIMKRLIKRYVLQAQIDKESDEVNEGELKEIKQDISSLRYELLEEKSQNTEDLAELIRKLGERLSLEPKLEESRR
smiles,measurement,setting,value
COc1cccc(Oc2cncnc2-c2ccc(OC)cc2O)c1,outcome,[1],inactive
same,outcome,[2],inactive
same,outcome,[3],inactive
same,outcome,[4],inactive
same,outcome,[5],inactive
same,outcome,[6],inactive
same,outcome,[7],inactive
same,outcome,[8],inactive
same,outcome,[9],inactive
same,outcome,[10],inactive
same,outcome,[11],inactive
same,outcome,[12],inactive
same,outcome,[13],inactive
same,outcome,[14],inactive
same,outcome,[15],inactive
same,outcome,[16],inactive
same,outcome,[17],inactive
Cc1ccc(CSc2nnc(-c3cccc(S(=O)(=O)N4CCOCC4)c3)n2C2CCCC2)cc1,outcome,[1],inactive
same,outcome,[2],inactive
same,outcome,[3],inactive
same,outcome,[4],inactive
same,outcome,[5],inactive
same,outcome,[6],inactive
same,outcome,[7],inactive
same,outcome,[8],inactive
same,outcome,[9],inactive
same,outcome,[10],inactive
same,outcome,[11],inactive
same,outcome,[12],inactive
same,outcome,[13],inactive
same,outcome,[14],inactive
same,outcome,[15],inactive
same,outcome,[16],inactive
same,outcome,[17],inactive
Cc1cc(S(=O)(=O)N2CCC(N3CCCCC3)CC2)ccc1-n1cnnn1,outcome,[1],inactive
same,outcome,[2],inactive
same,potentiation,[3],11% (active)
same,potentiation,[4],11% (active)
same,outcome,[5],inactive
same,outcome,[6],inactive
same,outcome,[7],inactive
same,outcome,[8],inactive
same,outcome,[9],inactive
same,outcome,[10],inactive
same,outcome,[11],inactive
same,outcome,[12],inactive
same,outcome,[13],inactive
same,outcome,[14],inactive
same,potentiation,[15],19.1% (active)
same,outcome,[16],inactive
same,outcome,[17],inactive
COc1ccc(C(=O)NNC(=O)CN2CCC(n3nnc4cc(C)ccc43)CC2)cc1,outcome,[1],inactive
same,outcome,[2],inactive
same,potentiation,[3],15% (active)
same,potentiation,[4],28% (active)
same,outcome,[5],inactive
same,outcome,[6],inactive
same,outcome,[7],inactive
same,outcome,[8],inactive
same,outcome,[9],inactive
same,outcome,[10],inactive
same,outcome,[11],inactive
same,outcome,[12],inactive
same,outcome,[13],inactive
same,outcome,[14],inactive
same,outcome,[15],inactive
same,outcome,[16],inactive
same,outcome,[17],inactive
COC(=O)[C@@]12CCCCN1[C@H](c1ccc(-c3ccccc3)cc1)[C@@H]1C(=O)N(C)C(=O)[C@@H]12,outcome,[1],inactive
same,outcome,[2],inactive
same,outcome,[3],inactive
same,outcome,[4],inactive
same,outcome,[5],inactive
same,outcome,[6],inactive
same,outcome,[7],inactive
same,outcome,[8],inactive
same,outcome,[9],inactive
same,outcome,[10],inactive
same,outcome,[11],inactive
same,outcome,[12],inactive
same,outcome,[13],inactive
same,outcome,[14],inactive
same,potentiation,[15],20.4% (active)
same,outcome,[16],inactive
same,outcome,[17],inactive
COc1ccc2sc(N(CCCN(C)C)C(=O)c3ccc(S(=O)(=O)N4CCCc5ccccc54)cc3)nc2c1,outcome,[1],inactive
same,outcome,[2],inactive
same,outcome,[3],inactive
same,potentiation,[4],28% (active)
same,outcome,[5],inactive
same,outcome,[6],inactive
same,outcome,[7],inactive
same,outcome,[8],inactive
same,outcome,[9],inactive
same,outcome,[10],inactive
same,outcome,[11],inactive
same,outcome,[12],inactive
same,outcome,[13],inactive
same,outcome,[14],inactive
same,potentiation,[15],80% (active)
same,outcome,[16],inactive
same,outcome,[17],inactive
CCc1ccc(OCc2ccc(C(=O)NCc3ccccn3)o2)cc1,outcome,[1],inactive
same,outcome,[2],inactive
same,outcome,[3],inactive
same,potentiation,[4],19% (active)
same,outcome,[5],inactive
same,outcome,[6],inactive
same,outcome,[7],inactive
same,outcome,[8],inactive
same,outcome,[9],inactive
same,outcome,[10],inactive
same,outcome,[11],inactive
same,outcome,[12],inactive
same,outcome,[13],inactive
same,outcome,[14],inactive
same,outcome,[15],inactive
same,outcome,[16],inactive
same,outcome,[17],inactive
CN(C)c1ccc(C(=S)N2CCN(c3ccc([N+](=O)[O-])cc3)CC2)cc1,outcome,[1],inactive
same,outcome,[2],inactive
same,outcome,[3],inactive
same,outcome,[4],inactive
same,outcome,[5],inactive
same,outcome,[6],inactive
same,outcome,[7],inactive
same,outcome,[8],inactive
same,outcome,[9],inactive
same,outcome,[10],inactive
same,outcome,[11],inactive
same,outcome,[12],inactive
same,outcome,[13],inactive
same,outcome,[14],inactive
same,potentiation,[15],8.7% (active)
same,outcome,[16],inactive
same,outcome,[17],inactive
Cc1n[nH]c(C)c1Cc1c(F)cccc1Cl,outcome,[1],inactive
same,outcome,[2],inactive
same,outcome,[3],inactive
same,outcome,[4],inactive
same,inhibition,[5],94% (active)
same,outcome,[6],inactive
same,outcome,[7],inactive
same,outcome,[8],inactive
same,outcome,[9],inactive
same,outcome,[10],inactive
same,outcome,[11],inactive
same,outcome,[12],inactive
same,outcome,[13],inactive
same,outcome,[14],inactive
same,outcome,[15],inactive
same,outcome,[16],inactive
same,outcome,[17],inactive
O=C(CSCc1cccc(Cl)c1)N1CCN(Cc2ccc3c(c2)OCO3)CC1,outcome,[1],inactive
same,outcome,[2],inactive
same,outcome,[3],inactive
same,outcome,[4],inactive
same,outcome,[5],inactive
same,outcome,[6],inactive
same,outcome,[7],inactive
same,outcome,[8],inactive
same,outcome,[9],inactive
same,outcome,[10],inactive
same,outcome,[11],inactive
same,outcome,[12],inactive
same,outcome,[13],inactive
same,outcome,[14],inactive
same,outcome,[15],inactive
same,outcome,[16],inactive
same,outcome,[17],inactive
CCCCN(C)CCNC(=O)C1CCCN(S(=O)(=O)c2cccc3nsnc23)C1 (stereo not given),outcome,[1],inactive
same,outcome,[2],inactive
same,potentiation,[3],11% (active)
same,outcome,[4],inactive
same,outcome,[5],inactive
same,outcome,[6],inactive
same,outcome,[7],inactive
same,outcome,[8],inactive
same,outcome,[9],inactive
same,outcome,[10],inactive
same,outcome,[11],inactive
same,outcome,[12],inactive
same,outcome,[13],inactive
same,outcome,[14],inactive
same,potentiation,[15],7.12% (active)
same,outcome,[16],inactive
same,outcome,[17],inactive
C#CC[N+]1(CC#Cc2cccc3ccccc23)CCOCC1,outcome,[1],inactive
same,outcome,[2],inactive
same,outcome,[3],inactive
same,potentiation,[4],22% (active)
same,outcome,[5],inactive
same,outcome,[6],inactive
same,outcome,[7],inactive
same,outcome,[8],inactive
same,outcome,[9],inactive
same,outcome,[10],inactive
same,outcome,[11],inactive
same,outcome,[12],inactive
same,outcome,[13],inactive
same,outcome,[14],inactive
same,potentiation,[15],26.3% (active)
same,outcome,[16],inactive
same,outcome,[17],inactive
Cc1noc(C)c1COC(=O)[C@@H](NC(=O)c1ccccc1Cl)C(C)C,outcome,[1],inactive
same,outcome,[2],inactive
same,outcome,[3],inactive
same,outcome,[4],inactive
same,outcome,[5],inactive
same,outcome,[6],inactive
same,outcome,[7],inactive
same,outcome,[8],inactive
same,outcome,[9],inactive
same,outcome,[10],inactive
same,outcome,[11],inactive
same,outcome,[12],inactive
same,outcome,[13],inactive
same,outcome,[14],inactive
same,outcome,[15],inactive
same,outcome,[16],inactive
same,outcome,[17],inactive
NNc1ccc(Cc2ccc(Cl)cc2Cl)nn1,outcome,[1],inactive
same,outcome,[2],inactive
same,outcome,[3],inactive
same,outcome,[4],inactive
same,outcome,[5],inactive
same,outcome,[6],inactive
same,outcome,[7],inactive
same,outcome,[8],inactive
same,outcome,[9],inactive
same,outcome,[10],inactive
same,outcome,[11],inactive
same,outcome,[12],inactive
same,outcome,[13],inactive
same,outcome,[14],inactive
same,potentiation,[15],15.2% (active)
same,outcome,[16],inactive
same,outcome,[17],inactive
CCn1c2ccc(F)cc2c2nnc(NN)nc21,outcome,[1],inactive
same,outcome,[2],inactive
same,potentiation,[3],27% (active)
same,potentiation,[4],73% (active)
same,outcome,[5],inactive
same,outcome,[6],inactive
same,outcome,[7],inactive
same,outcome,[8],inactive
same,outcome,[9],inactive
same,outcome,[10],inactive
same,outcome,[11],inactive
same,outcome,[12],inactive
same,outcome,[13],inactive
same,outcome,[14],inactive
same,outcome,[15],inactive
same,outcome,[16],inactive
same,outcome,[17],inactive
